Growth data for 27 compounds are collected here from PubChem BioAssay (NCI).

The panel holds about 83,000 compounds, 20% with a hit somewhere; the sample as a whole holds those more often.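 For each line, cells grew in 96-well plates with the test compound present at a single concentration for 48 hours.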 Unmarked numbers belong to inactive results. Calls of active or inactive are those of the source. The calls were made as follows: active = growth percent below 10; inactive = the rest.

Assay in all cases: NCI-60 one-dose screen, 48 h (100 = growth as untreated, 0 = no growth, -100 = all killed)
Conditions in all cases: 10 µM unless noted

Assay [1] relates to HCT-15 colon.
In assay [2] the test system is HT29 colon.
Assay [3] relates to SNB-75 CNS.
Assay [4] relates to SNB-19 CNS.
Assay [5] relates to U251 CNS.
The test system of assay [6] is PC-3 prostate.
Assay [7] has as its system SK-MEL-5 melanoma.
The subject of assay [8] is UACC-62 melanoma.
For assay [9], the system named is LOX IMVI melanoma.
Assay [10] concerns SK-MEL-28 melanoma.

`CCOC(=O)/C=C/c1c(C)[nH]c(=O)[nH]c1=O`: the growth in assay [1] was 21.3%; in assay [2] it was 31.4%; in assay [3] it was 110%; in [4], 93.4%; in assay [5], 81.2%; in assay [6], 80.9%. Further, the growth in [7] was 90.7%; in assay [8] it was 87.6%; in assay [9], 82.6%; in [10], 117%.

For the compound `COc1ccc(C2=CN3CC=CCC3CC2=O)cc1` (stereo not given), the growth in assay [1] was 108%; in assay [2], 84.5%; in assay [3], 103%; in assay [4] it was 107%; in assay [5], 91.4%; in assay [6], 81.9%. In addition, the growth is 96.4% in [7], 99.5% in [8], 99.8% in assay [9] and 112% in assay [10].

For `CCCCSCC(=O)c1ccccc1`, the growth in [1] was 104%; in assay [2], 92.2%; in [3], 82.3%; in assay [4] it was 98.1%; in assay [5], 97.3%; in [6], 81.5%. Besides, the growth in assay [7] was 102%; in [8] it was 102%; in assay [9], 101%; in assay [10] it was 108%.

For `Cc1ccc2[nH]c(=O)c3c(c2c1)OC(N)=C(C#N)C31C(=O)c2cccc3cccc1c23` (stereo not given), the growth was 105% in assay [1]; 95.6% in [2]; 84.4% in assay [3]; 97.1% in assay [4]; 95.2% in assay [5]; 89.3% in assay [6]. Also, the growth in [7] was 94.3%; in assay [8], 88.9%; in assay [9] it was 93.5%; in [10], 98.7%.

As for `COc1ccc(C2=NN(C(=O)c3cc(OC)c(OC)c(OC)c3)C(c3ccc(N(C)C)cc3)C2)cc1` (stereo not given), the growth was 10.6% in assay [1]; 19.1% in assay [2]; 18.1% in assay [3]; 37.6% in assay [4]; 15.6% in assay [5]; 20.6% in [6]. For the same compound, the growth in assay [7] was 5.24% (active); in assay [8], 15.6%; in [9], 28.9%; in assay [10], 56.3%.

For the compound `COc1ccc2c(c1)c(-c1nonc1-c1c[nH]c3ccc(Br)cc13)cn2C`, the growth in [1] was 22.2%; in assay [2], 11.9%; in assay [3], 63.3%; in [4], 52.2%; in assay [5], 34.9%; in [6], 43.8%. For the same compound, the growth in [7] is 57.1%; in assay [8], 38.2%; in assay [9], 22.4%; in assay [10] it was 61%.

Turning to `CC(C)c1ccc(-n2c(=S)[nH]c3sc4c(c3c2=O)CCC(=O)C4)cc1`, the growth in [1] was 45.9%; in assay [2], 109%; in assay [3], 41.6%; in assay [4] it was 26.4%; in [5] it was 11.8%; in [6] it was 7.63% (active). Further, the growth in assay [7] is 27.9%; in [8], 24.5%; in assay [9], 43.3%; in assay [10], 75.7%.

On to `CCN(CCO)CC(C)Nc1ccc([N+](=O)[O-])c2sc3ccccc3c(=O)c12` (stereo not given), for which the growth in assay [1] is 27.2%; in [2] it was 11.3%; in assay [3], 36.4%; in [4], 43.2%; in assay [5] it was 26.7%; in [6], 28.3%. The growth in [7] was 12.3%; in [8], 29.8%; in assay [9] it was 16.2%; in assay [10], 44.4%.

For `Fc1ccc(COc2ccc(Nc3ncnc4sc5c(c34)CCCC5)cc2)cc1`, the growth in [1] was 92.6%; in [2] it was 77.8%; in assay [3], 113%; in assay [4] it was 100%; in assay [5], 90.8%; in assay [6], 72.2%. Besides, the growth is 95.5% in assay [7], 72.1% in assay [8], 99.5% in [9] and 91.5% in [10].

Consider `CC1=C(C(=O)n2c3ccccc3c3ccccc32)C(c2cccc([N+](=O)[O-])c2)C(C(=O)n2c3ccccc3c3ccccc32)=C(C)N1`, for which the growth in assay [1] was 81.9%; in assay [2] it was 104%; in assay [3], 82.9%; in assay [4], 95.6%; in assay [5], 89.5%; in assay [6], 80.7%. Besides, the growth is 93.7% in assay [7], 87.6% in assay [8], 87.1% in assay [9] and 103% in assay [10].

Take `CC(C)(C)c1cc(C=Nc2cccc(C(F)(F)F)c2)c(O)c(C(C)(C)C)c1`: the growth in [1] is 83.7%; in assay [2] it was 81%; in [3], 83.6%; in assay [4], 93.9%; in assay [5], 77.6%; in assay [6], 80.2%. Also, the growth in assay [7] was 99.9%; in [8], 101%; in assay [9], 101%; in [10], 107%.

Turning to `O=C(CSc1nnc2sc(Nc3cccc(Cl)c3)nn12)c1ccc(F)cc1`, the growth in [1] was 92.3%; in assay [2], 90.5%; in assay [3], 104%; in [4], 95.5%; in [5], 97.9%; in [6], 85%. Moreover, the growth was 98.5% in assay [7], 82.7% in [8], 91.7% in [9] and 104% in [10].

Regarding `CCN1C(=O)N(CC)C2C1NN=C1SCC(=O)N12` (stereo not given), the growth is 82% in assay [1]; 59.5% in [2]; 85.8% in assay [3]; 97% in assay [4]; 107% in [5]; 94% in [6]. The growth in assay [7] was 101%; in assay [8], 85.8%; in assay [9], 107%; in assay [10] it was 96.6%.

As to `CCN(CC)c1ccc(/C=N\NC(=O)c2cccc(Nc3ccnc(C(F)(F)F)c3)c2)c(O)c1`, the growth is 28.7% in assay [1]; 11.7% in assay [2]; 34.7% in assay [3]; 15.9% in assay [4]; 13.1% in assay [5]; 18.9% in assay [6]. Moreover, the growth is -52.2% (active) in assay [7], -12.2% (active) in [8], -6.15% (active) in assay [9] and 64.8% in [10].

As for `CN1CCN(c2ccc3c(c2)nc(NNC(=O)c2cnccn2)c2cccn23)CC1`, the growth was 23.9% in assay [1]; 28.6% in assay [2]; 66.7% in [3]; 34.9% in assay [4]; 32.2% in [5]; 47.3% in assay [6]. In addition, the growth in assay [7] is 31.2%; in [8], 12.9%; in assay [9], 10.3%; in [10] it was 24.8%.

`O=C(O)C1CN(c2cccc(Cl)c2)N(c2cccc(Cl)c2)C1=O` (stereo not given): the growth in assay [1] was 91.8%; in [2] it was 96.2%; in assay [3], 76.9%; in assay [4] it was 82.8%; in [5] it was 102%; in [6] it was 94.6%. Besides, the growth in assay [7] is 98%; in assay [8], 88.5%; in assay [9], 88.7%; in assay [10] it was 93.1%.

Take `COc1cc2c3c(n(CCCCNCCCn4c5c(c6cc(OC)c(OC)cc6c4=O)C(=O)c4cc6c(cc4-5)OCO6)c(=O)c2cc1OC)-c1cc2c(cc1C3=O)OCO2`: the growth in [1] is 99.6%; in assay [2], 93.3%; in [3], 91%; in [4], 102%; in assay [5], 91.6%; in assay [6], 93%. Also, the growth is 102% in assay [7], 96.8% in assay [8], 95.2% in [9] and 109% in assay [10].

Turning to `Nc1c(C(=O)O)cc(Cl)cc1[N+](=O)[O-]`, the growth in assay [1] is 104%; in assay [2], 97.7%; in assay [3] it was 89.8%; in assay [4], 112%; in assay [5], 104%; in [6] it was 80.8%. For the same compound, the growth in [7] was 103%; in assay [8], 96.4%; in [9] it was 100%; in assay [10], 109%.

Regarding `CC(C)[C@@]12C[C@@H](OC(=O)COC(=O)c3ccccc3)[C@@](C)(O1)[C@@H]1CC[C@@H](C)[C@H]1[C@@H]2OC(=O)/C=C/c1ccccc1`, the growth in [1] was 92.5%; in [2], 89.9%; in assay [3], 72.6%; in assay [4] it was 84.5%; in assay [5], 84%; in [6], 74.2%. Also, the growth is 90.7% in assay [7], 83.2% in assay [8], 89.1% in assay [9] and 107% in assay [10].

As for `Cc1ccc2[nH]c(-c3ccc(S(C)(=O)=O)cc3)c(/C=N/N=C(N)N)c2c1`, the growth in [1] was 35.3%; in [2], 16.7%; in assay [3] it was 65.4%; in assay [4], 57.1%; in assay [5], 33.4%; in assay [6] it was 39.9%. For the same compound, the growth in assay [7] is 29.1%; in assay [8], 41.5%; in assay [9], 47.3%; in assay [10], 71.2%.

As for `CCN=C1C=CC(=C(c2ccc(N(C)C)cc2)c2ccc(N(C)C)cc2)c2ccccc21`, the growth in assay [1] is -7.99% (active); in assay [2], -18.7% (active); in [3] it was -17.3% (active); in [4], 14.8%; in [5] it was -3.23% (active); in assay [6] it was -4.82% (active). The growth is -95.5% (active) in assay [7], -38% (active) in assay [8], -10.8% (active) in assay [9] and -18.5% (active) in assay [10].

Turning to `O=C1Nc2ccccc2/C1=C/c1cn(C[C@@H](O)Cn2c3ccccc3c(=O)c3ccccc32)c2ccccc12`, the growth was 73.9% in assay [1]; 77.8% in [2]; 63.6% in assay [3]; 73.1% in assay [4]; 75.2% in assay [5]; 51.1% in assay [6]. In addition, the growth in assay [7] was 67.1%; in assay [8], 69.2%; in assay [9], 69.1%; in [10], 95.4%.

As to `CC[C@H](Nc1nc(N)nc(C)c1C#N)c1nc2cccc(NCCCCCC(=O)NO)c2c(=O)n1-c1ccccc1`, the growth is 78.7% in assay [1]; 79.2% in assay [2]; 5.55% (active) in assay [3]; 71% in [4]; 61.3% in assay [5]; 45.1% in assay [6]. Moreover, the growth is 49.7% in assay [7], 15.7% in assay [8], 66.5% in [9] and 45.8% in [10].

Regarding `CCN(CC)CCCC(C)Nc1ccc2cc(OC)ccc2n1` (stereo not given), the growth in [1] was 103%; in [2], 106%; in assay [3], 89.8%; in assay [4], 106%; in [5], 97.9%; in assay [6], 95.4%. In addition, the growth in [7] is 107%; in assay [8] it was 108%; in assay [9] it was 102%; in [10], 108%.

As to `Cc1ccc(C(=O)c2ccc(CC(=O)N/N=C/c3ccc(O)cc3O)n2C)cc1`, the growth was 16.8% in assay [1]; 64% in assay [2]; 31.1% in [3]; 49.4% in assay [4]; 37.6% in assay [5]; 61.1% in assay [6]. The growth in assay [7] is 39.3%; in assay [8], 29.8%; in assay [9], 18.8%; in assay [10] it was 46.4%.

As for `O=C1/C(=C/c2ccc(C(F)(F)F)cc2)COc2ccc(O)c(O)c21`, the growth in assay [1] was -6.49% (active); in assay [2], 8.23% (active); in assay [3], 33.4%; in [4], 27.1%; in [5] it was -50.6% (active); in assay [6] it was -36.1% (active). Besides, the growth in assay [7] was 68.5%; in assay [8], 12.2%; in assay [9], -90.8% (active); in [10], 72.1%.

`COc1ccc(Cc2nnc(Nc3nc4ccccc4s3)s2)cc1`: the growth is 92.4% in assay [1]; 110% in [2]; 92.2% in [3]; 94.2% in assay [4]; 98.2% in assay [5]; 108% in assay [6]. Moreover, the growth is 96.5% in assay [7], 89.6% in [8], 96.4% in assay [9] and 92.3% in [10].
